# Calls of active or inactive are those of the source. Rule for the calls: active = hit-call score of the fitted dose curve at least 0.9, where 1 is the maximum; inactive = score below 0.9.
# System: not listed separately
# Experiment: ATG_RORE_CIS: Attagene CIS-FACTORIAL HepG2 Assay for human RAR-related Orphan Receptor Element (RORE) (AID 2282959)
# Settings: HepG2 Attagene cis-factorial RORE reporter, mRNA; actives raise or lower the signal
# Summary of the method: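 Measured here: transcript induction of a cis-regulated reporter in HepG2 cells transiently transfected via FuGene 6. After 24 h, RNA was processed by RT-PCR and fluorescent capillary electrophoresis; DMSO defined baseline activity.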
SMILES,outcome,AC50
CCCCNC(=O)NS(=O)(=O)c1ccc(N)cc1,inactive,–
CCCCCCCCCCN,inactive,–
CC(C)(CO)[N+](=O)[O-],inactive,–
CC1(C)C(=O)N(Br)C(=O)N1Cl,inactive,–
CC(=O)Nc1ccc(CC(=O)O)cc1,inactive,–
CC(C)C1CCC(O)CC1 (stereo unspecified),inactive,–
C=C(C)C(=O)O,inactive,–
CCCCCNCCCCC,inactive,–
O=C[C@H](O)[C@H](O)[C@H](O)CO,inactive,–
CCCCOCCOCCOCCOCCO,inactive,–
C=C[Si](OCC)(OCC)OCC,inactive,–
COC(C)CCO (stereo unspecified),inactive,–
OCCOc1cccc(OCCO)c1,inactive,–
C=C(C)[C@@H]1CC[C@@H](C)C[C@@H]1O,inactive,–
CCCCCCCCCCCCN(CCCCCCCCCCCC)CCCCCCCCCCCC,inactive,–
Cc1ccc(C(C)C)cc1O,inactive,–
CC(=O)[O][Al][O]C(C)=O,inactive,–
CC(=O)c1c(C)cc(C(C)(C)C)cc1C,inactive,–
CCCCCCCCCCCCCCCC(=O)OC[C@H](O)[C@H]1OC(=O)C(O)=C1O,inactive,–
C=C(C)C(=O)O[C@H]1C[C@@H]2CC[C@@]1(C)C2(C)C,inactive,–
CCCCCCCCCCCCCOS(=O)(=O)O,inactive,–
CCCCN,inactive,–
CC(C)=CCO,inactive,–
NCCCCCCN,inactive,–
C=C(C)C(=O)Nc1ccc(Cl)c(Cl)c1,–,27.2 µM (active)
CC(C)C(C)(C)C(C)(C)C(C)(C)S,inactive,–
C=C(C)C1CCC(C)CC1O (stereo unspecified),inactive,–
CC(C)[C@@H]1CC[C@@H](C)CC1=O,inactive,–
CCCCCC(CO)CCC (stereo unspecified),inactive,–

# System: not listed separately
# Experiment: ATG_Sox_CIS: Attagene CIS-FACTORIAL HepG2 Assay for human SRY-box transcription factor (SOX) (AID 2282960)
# Settings: HepG2 Attagene cis-factorial SOX reporter, mRNA; actives raise or lower the signal
# Summary of the method: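 Using transiently transfected HepG2 cells, reporter transcription driven by cis elements was assessed 24 h after dosing. Signal was fluorescence of capillary-separated RT-PCR products, with DMSO defining baseline activity.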
SMILES,outcome,AC50
CCCCNC(=O)NS(=O)(=O)c1ccc(N)cc1,inactive,–
CCOC(=O)c1ccccc1OC,inactive,–
CCCCCCCCCCN,inactive,–
CC(C)(CO)[N+](=O)[O-],inactive,–
CC1(C)C(=O)N(Br)C(=O)N1Cl,inactive,–
COc1ccc(O)cc1,inactive,–
CC(=O)Nc1ccc(CC(=O)O)cc1,inactive,–
C=C(C)C(=O)O,inactive,–
CCCCCNCCCCC,inactive,–
COc1cc(C=O)ccc1OC(=O)C(C)C,inactive,–
O=C[C@H](O)[C@H](O)[C@H](O)CO,inactive,–
CCCCOCCOCCOCCOCCO,inactive,–
C=C[Si](OCC)(OCC)OCC,inactive,–
CCCCCCOC(=O)CCCCC,inactive,–
COC(C)CCO (stereo unspecified),inactive,–
OCCOc1cccc(OCCO)c1,inactive,–
C=C(C)[C@@H]1CC[C@@H](C)C[C@@H]1O,inactive,–

SMILES,outcome,AC50
CCCCCCCCCCCCN(CCCCCCCCCCCC)CCCCCCCCCCCC,inactive,–
Cc1ccc(C(C)C)cc1O,inactive,–
CC(=O)[O][Al][O]C(C)=O,inactive,–
CCCCCCCCCCCCCCCC(=O)O,inactive,–
CCCCCCCCCCCCCCCC(=O)OC[C@H](O)[C@H]1OC(=O)C(O)=C1O,–,150 µM (active)
C=C(C)C(=O)O[C@H]1C[C@@H]2CC[C@@]1(C)C2(C)C,inactive,–
CCCCCOC(=O)CCC,inactive,–
Nc1nc2ccc([N+](=O)[O-])cc2s1,inactive,–
CCCCCCCCCCCCCOS(=O)(=O)O,inactive,–
CCCCN,inactive,–
C=C(C)C(=O)Nc1ccc(Cl)c(Cl)c1,inactive,–
O=S(=O)(O)NC1CCCCC1,inactive,–
CC(C)C(C)(C)C(C)(C)C(C)(C)S,inactive,–
C=C(C)C1CCC(C)CC1O (stereo unspecified),inactive,–
CC(C)[C@@H]1CC[C@@H](C)CC1=O,inactive,–
CCCCCC(CO)CCC (stereo unspecified),inactive,–
O=c1[nH]c(=O)n([C@H]2CCCO2)cc1F,inactive,–

# Target: Transcription factor Sp1 (Homo sapiens) (UniProt P08047)
# Experiment: ATG_Sp1_CIS: Attagene CIS-FACTORIAL HepG2 Assay for human Specificity Protein 1 (Sp1) (AID 2282961)
# Settings: HepG2 Sp1 cis-reporter transcription, actives raise or lower the signal
# Summary of the method: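 After transient transfection of HepG2 cells with cis-promoter reporter units and 24 h chemical treatment, reporter transcripts were quantified by RT-PCR and capillary electrophoresis fluorescence. Gain- and loss-of-signal fitted against DMSO.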
# Chain of Transcription factor Sp1 (Homo sapiens) (P08047 whole entry, looked up): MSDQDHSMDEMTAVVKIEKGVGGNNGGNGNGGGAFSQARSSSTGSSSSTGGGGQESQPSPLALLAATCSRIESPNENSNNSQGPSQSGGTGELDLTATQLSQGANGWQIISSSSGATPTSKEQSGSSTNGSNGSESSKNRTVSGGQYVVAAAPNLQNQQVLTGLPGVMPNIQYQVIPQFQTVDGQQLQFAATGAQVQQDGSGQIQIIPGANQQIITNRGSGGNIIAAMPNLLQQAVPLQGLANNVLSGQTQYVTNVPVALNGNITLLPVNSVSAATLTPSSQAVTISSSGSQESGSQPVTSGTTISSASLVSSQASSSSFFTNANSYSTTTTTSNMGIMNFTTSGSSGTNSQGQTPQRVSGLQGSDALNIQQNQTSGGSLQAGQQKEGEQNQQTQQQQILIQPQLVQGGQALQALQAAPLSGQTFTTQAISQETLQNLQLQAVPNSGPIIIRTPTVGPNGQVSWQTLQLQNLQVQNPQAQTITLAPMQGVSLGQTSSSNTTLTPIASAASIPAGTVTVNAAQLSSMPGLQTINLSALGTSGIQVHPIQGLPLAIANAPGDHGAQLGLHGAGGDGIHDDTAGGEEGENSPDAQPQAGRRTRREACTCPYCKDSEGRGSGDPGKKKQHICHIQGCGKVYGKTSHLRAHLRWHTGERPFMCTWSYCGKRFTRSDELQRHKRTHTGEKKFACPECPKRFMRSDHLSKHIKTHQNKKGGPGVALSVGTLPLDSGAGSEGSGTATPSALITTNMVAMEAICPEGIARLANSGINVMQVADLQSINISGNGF
row,SMILES,outcome
1,CCCCNC(=O)NS(=O)(=O)c1ccc(N)cc1,inactive
2,CCOC(=O)c1ccccc1OC,inactive
3,CCCCCCCCCCN,inactive
4,CC(C)(CO)[N+](=O)[O-],inactive
5,CC1(C)C(=O)N(Br)C(=O)N1Cl,inactive
6,COc1ccc(O)cc1,inactive
7,CC(=O)Nc1ccc(CC(=O)O)cc1,inactive
8,CC(C)C1CCC(O)CC1 (stereo unspecified),inactive
9,C=C(C)C(=O)O,inactive
10,CCCCCNCCCCC,inactive
11,COc1cc(C=O)ccc1OC(=O)C(C)C,inactive
12,O=C[C@H](O)[C@H](O)[C@H](O)CO,inactive
13,CCCCOCCOCCOCCOCCO,inactive
14,C=C[Si](OCC)(OCC)OCC,inactive
15,CCCCCCOC(=O)CCCCC,inactive
16,COC(C)CCO (stereo unspecified),inactive
17,OCCOc1cccc(OCCO)c1,inactive
18,C=C(C)[C@@H]1CC[C@@H](C)C[C@@H]1O,inactive
19,CCCCCCCCCCCCN(CCCCCCCCCCCC)CCCCCCCCCCCC,inactive

row,SMILES,outcome
1,Cc1ccc(C(C)C)cc1O,inactive
2,CC(=O)[O][Al][O]C(C)=O,inactive
3,CCCCCCCCCCCCCCCC(=O)O,inactive
4,CC(=O)c1c(C)cc(C(C)(C)C)cc1C,inactive
5,CCCCCCCCCCCCCCCC(=O)OC[C@H](O)[C@H]1OC(=O)C(O)=C1O,inactive
6,C=C(C)C(=O)O[C@H]1C[C@@H]2CC[C@@]1(C)C2(C)C,inactive
7,CCCCCOC(=O)CCC,inactive
8,Nc1nc2ccc([N+](=O)[O-])cc2s1,inactive
9,CCCCCCCCCCCCCOS(=O)(=O)O,inactive
10,CCCCN,inactive
11,CC(C)=CCO,inactive
12,NCCCCCCN,inactive
13,C=C(C)C(=O)Nc1ccc(Cl)c(Cl)c1,inactive
14,O=S(=O)(O)NC1CCCCC1,inactive
15,CC(C)C(C)(C)C(C)(C)C(C)(C)S,inactive
16,C=C(C)C1CCC(C)CC1O (stereo unspecified),inactive
17,CC(C)[C@@H]1CC[C@@H](C)CC1=O,inactive
18,CCCCCC(CO)CCC (stereo unspecified),inactive
19,O=c1[nH]c(=O)n([C@H]2CCCO2)cc1F,inactive
